Measurements as given in PubChem BioAssay AID429 (Emory University Molecular Libraries Screening Center, 2006).
In all, about 64,000 compounds went through this assay and about 220 (0.34%) were called active. The sample holds actives, similar compounds and a random draw of the others, so the mix is not that of the screen. Unmarked numbers belong to inactive results.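 The calls were made as follows: active = inhibition above 50%; inactive = the rest.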

Target: Heat shock protein HSP 90-alpha (Homo sapiens) (UniProt P07900)
Experiment: Hsp90 geldanamycin-site probe displacement – cell lysate, fluorescence polarization, NCI-N417 lysate, primary screen (AID 429);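 also: 0% = tracer plus lysate wells and 100% = tracer alone without lysate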
Details: NCI-N417 lysate Hsp90, Cy3B-geldanamycin FP displacement; at 30 µM; active compounds read high

SMILES | inhibition
CN(c1ccccc1)c1ccc(/C=c2\s/c(=C(/C#N)C(=O)C(C)(C)C)n(Cc3ccco3)c2=O)cc1 | 50.6% (active)
CCCn1cc(SCC(N)=O)c2ccccc21 | -4.04%
Oc1ccc(Cn2cc[nH]c2=S)cc1 | -2.1%
Oc1ccc(Cl)cc1/C=N/c1nc2ccccc2[nH]1 | 1.09%
O=C(O)CSC(NC(=O)c1cccnc1)(C(F)(F)F)C(F)(F)F | -0.65%
O=c1cc(CSc2ccc(Cl)cc2)nc(N2CCOCC2)[nH]1 | -2.37%
Cn1c(=O)c2c(nc(SCC(=O)Nc3ccccc3N3CCCCC3)n2C)n(C)c1=O | -1.91%
O=C1[C@@H]2C(Cc3ccc(O)cc3)NC3(C(=O)Nc4ccc(F)cc43)[C@@H]2C(=O)N1c1ccc(F)cc1 (some centres not stated) | -5.22%
COc1ccc(-c2nc(CS(=O)CC(=O)NCc3ccccn3)c(C)o2)cc1 (configuration not stated) | 71.4% (active)
O=C(NC1CCCCC1)N1CCc2[nH]c3ccccc3c2C1 | -4.69%
CCN(CC)S(=O)(=O)c1ccc(C(=O)Nc2cc(Br)cc3cccnc23)cc1 | 1.06%
O=C(c1ccco1)N1CCN=C1SCc1cccc(Cl)c1 | -5.15%
CS(=O)(=O)c1ccc2nc(NC(=O)CN3CCCCCC3)sc2c1 | -0.64%
CCOC(=O)N1CCN(C(=O)c2nn(-c3ccc(C)cc3)c(=O)c3c2c2ccccc2n3C)CC1 | -3.87%
CC(C)Cn1c(N)c(C(=O)NCc2cccs2)c2nc3ccccc3nc21 | -3.05%
Cc1nn(-c2ccccc2)c(CC(C)(C)C(=O)O)c1C(=O)O | 0.74%
Cc1cc(C(F)(F)F)n2ncc(-c3ccccc3)c2n1 | -3.41%
O=C(O)CCC(=O)N(Cc1ccco1)c1nc(-c2ccccc2)cs1 | -1.19%
COc1cccc(NC(=O)c2ccccc2SC)c1 | -1.59%
COc1cc(NC(C)CCCNC(C)C)c2ncccc2c1 (configuration not stated) | 95.6% (active)
Cc1cc(Cl)c(S(=O)(=O)NCC2CCCO2)cc1OCC(N)=O (configuration not stated) | -4.41%

SMILES | inhibition
CCOC(=O)CSC1=C(C#N)C(c2sccc2C)CC(=O)N1 (configuration not stated) | -2.64%
O=C(c1ccco1)N1CCN(C(=O)C2CC(c3ccc(Cl)c(Cl)c3)=NO2)CC1 (configuration not stated) | -2.91%
CC(=O)Oc1cccc(N2C(=O)CC(Nc3ccc(N4CCOCC4)cc3)C2=O)c1 (configuration not stated) | 10.2%
NC(=O)Cn1c(=O)oc2ccccc21 | 2.54%
CCOc1ccccc1N(CC(=O)NC1CCCCC1)C(=O)CCCC(=O)Nc1ccccn1 | -0.59%
Cc1ccc(F)cc1NC(=O)Cc1nn(C)c(=O)c2ccccc12 | -2.07%
CCCCCC(O)c1cccc(OCc2ccc3ccccc3n2)c1 (configuration not stated) | 5.96%
CC1Cc2ccccc2N1C(=O)CSc1nnc(-c2ccc(S(=O)(=O)N3CCCCC3)cc2)o1 (configuration not stated) | -0.41%
CSCC[C@H](NC(=O)NCCc1ccc(F)cc1)C(=O)O | -0.8%
Cc1cccc(Cn2c(N3CCN(c4ccccc4)CC3)nc3c2c(=O)n(C)c(=O)n3C)c1 | -2.67%
CCCOC(=O)Cc1c(O)c2ccccc2[nH]c1=O | 1.56%
Cc1ccc(C(=O)O)cc1S(=O)(=O)NCC1CCCO1 (configuration not stated) | 77.4% (active)
CCn1cc(C(=O)N2CC=C(c3ccccc3)CC2)c(=O)c2ccc(C)nc21 | -3.28%
COc1ccc(-n2nc3c(c2NC(=O)Cc2cccc(C)c2)CS(=O)C3)cc1 (configuration not stated) | -2.13%
N#CC1=C(N)Oc2n[nH]c(CSc3ccccc3)c2C12C(=O)Nc1ccccc12 (configuration not stated) | -11.3%
CCC(Sc1nncn1C)C(=O)Nc1nnc(-c2ccc(Cl)cc2)s1 (configuration not stated) | -2.78%
COc1cc(NS(=O)(=O)c2cccc3nsnc23)c2ncccc2c1 | 0.42%
Cc1cc(C)nc(SCc2nnc(SCC(=O)OC3CCCCC3)o2)n1 | -0.1%
CCNC(=O)CCc1nc(-c2ccc(C(C)(C)C)cc2)no1 | -1.56%
CC(=O)c1ccc(-n2nnnc2SCC(=O)N2CCN(C(=O)c3ccco3)CC2)cc1 | -0.68%
O=C1C=C(NCCNc2c(F)c(F)c(CO)c(F)c2F)CCC1 | -1.66%

SMILES | inhibition
O=C(CCCCn1c(=O)[nH]c2ccccc2c1=O)NCc1ccc2c(c1)OCO2 | -3.39%
CC(C)C1C2=C(CC(C)(C)CC2=O)ON1c1ccccc1 (configuration not stated) | -1.36%
COc1cc(Cl)cc(C2NC(=O)NC(C)=C2C(=O)NCc2ccccc2)c1O (configuration not stated) | -1.82%
CCOC(=O)C1CCCN(Cc2nc(N)nc(Nc3ccc(C)cc3)n2)C1 (configuration not stated) | -6.1%
CCOc1ccc(CCNC(=O)C2CCN(c3ccc(N4CCOCC4)nn3)CC2)cc1OCC | -1.25%
O=C(Nc1nccs1)C1CCCN1S(=O)(=O)c1cccc2cccnc12 (configuration not stated) | -1.15%
COc1ccc(-c2nnn(Cc3nc(N)nc(N4CCCCC4)n3)n2)cc1 | 2.3%
COc1cc(NCS(=O)(=O)c2ccc(C)cc2)c2ncccc2c1 | -1.2%
CCOC(=O)Nc1ccc2c(c1)N(C(=O)CN1CCN3CCCC3C1)c1ccccc1CC2 (configuration not stated) | -6.22%
NC1CCN(O)C1=O (configuration not stated) | -1.33%
Cc1[nH]c2ccccc2c1C(=O)CSCC(=O)O | -2.89%
COc1ccc(-c2nc(CS(=O)CC(=O)NCc3cccnc3)c(C)o2)cc1OC (configuration not stated) | -3.8%
CC(C)(C)c1ccc(NC(=O)NCc2ccco2)cc1 | -5.65%
Cc1c(C(=O)OCC(=O)N(CCC#N)c2ccccc2)oc2c1ccc1ccccc12 | 0.74%
COc1cccc(C2/C(=C(/O)c3ccc(F)cc3)C(=O)C(=O)N2CCN(C)C)c1 (configuration not stated) | -1.56%
COc1ccc(Cn2cccc(NC(=O)Nc3ccc(C#N)cc3)c2=O)cc1 | -1.69%
CCCC(C(=O)NCc1ccco1)N(C(=O)CNS(=O)(=O)c1ccccc1)C1CCCC1 (configuration not stated) | -1.3%
Cc1cc(C)c2nc(N3CCCC3)c(C#N)cc2c1 | 4.01%
O=S1(=O)CC(NCc2ccccc2)C(Nc2ccc(Cl)cc2)C1 (configuration not stated) | 1.54%
COC(=O)c1cc(S(=O)(=O)NC2CCN(Cc3ccccc3)CC2)cn1C | -0.68%
